Screens: PubChem BioAssay, Buhrlage Lab, Dana-Farber Cancer Institute and Novartis Institutes for BioMedical Research (Cambridge, Mass)
OTUD3 block: blocks human OTUD3 ubiquitin-rhodamine cleavage | Q5T2D3 | purified OTUD3, Ub-rhodamine fluorescence, 2 h | inhibition, % at 25 µM | 47,000 compounds, 0.7% hits | AID 1645858
UCHL1 block: inhibitors of human UCHL1 deubiquitinase. P09936. purified UCHL1, Ub-rhodamine cleavage fluorescence. inhibition, % at 20 µM. 47,000 compounds, 0.2% hits
USP10 block: inhibitors of human USP10 deubiquitinase | Q14694 | purified USP10, Ub-rhodamine fluorescence, 60 min | inhibition, % at 20 µM | 47,000 compounds, 1.1% hits
Target sequence (Q14694 whole entry, looked up): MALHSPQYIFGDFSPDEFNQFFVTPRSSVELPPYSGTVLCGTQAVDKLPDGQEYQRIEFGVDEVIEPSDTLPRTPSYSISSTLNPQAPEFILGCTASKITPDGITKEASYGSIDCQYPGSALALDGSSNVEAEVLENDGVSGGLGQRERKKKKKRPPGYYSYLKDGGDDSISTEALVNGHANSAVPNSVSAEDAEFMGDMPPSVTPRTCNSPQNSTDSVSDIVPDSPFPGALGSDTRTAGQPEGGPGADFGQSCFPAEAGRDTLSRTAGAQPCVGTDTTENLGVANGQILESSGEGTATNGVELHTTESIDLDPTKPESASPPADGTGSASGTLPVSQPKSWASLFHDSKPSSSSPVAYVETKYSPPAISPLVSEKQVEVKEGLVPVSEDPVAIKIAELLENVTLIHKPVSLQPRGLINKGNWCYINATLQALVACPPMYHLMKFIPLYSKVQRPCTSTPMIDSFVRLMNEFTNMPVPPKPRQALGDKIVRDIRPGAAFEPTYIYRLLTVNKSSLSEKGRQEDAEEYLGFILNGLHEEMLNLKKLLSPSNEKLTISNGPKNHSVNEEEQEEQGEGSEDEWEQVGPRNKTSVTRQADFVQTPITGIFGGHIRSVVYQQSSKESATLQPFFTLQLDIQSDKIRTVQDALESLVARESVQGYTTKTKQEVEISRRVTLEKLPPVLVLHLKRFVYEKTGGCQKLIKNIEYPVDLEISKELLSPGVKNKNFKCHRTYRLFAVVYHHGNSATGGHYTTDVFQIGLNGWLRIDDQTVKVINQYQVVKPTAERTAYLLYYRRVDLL
USP7 inh: human USP7 deubiquitinase inhibition. purified USP7, Ub-rhodamine cleavage fluorescence. inhibition, % at 20 µM. Q93009. AID 1645854. 47,000 compounds, 0.3% hits
USP28 inh: human USP28 deubiquitinase inhibition. inhibition, % at 25 µM. 47,000 compounds, 3% hits. purified USP28, Ub-rhodamine cleavage fluorescence, 30 min
Active calls of the source: *; . = not tested or not shown. In the library only some 4.2% were active in any assay of this set; here they are far more common. Rule as the data show it: active = inhibition above about 30%; inactive = the rest.

SMILES	OTUD3 block	UCHL1 block	USP10 block	USP7 inh	USP28 inh
Cc1cccc(C)c1NC(=O)C(C)n1c(C)nc2onc(C)c2c1=O (stereo not given)	-5.5	3.4	3.5	1.6	0.0
CCOCCn1ccc2c(OCC(=O)Nc3ccc4c(c3)OCCO4)cccc2c1=O	6.5	-1.1	6.1	0.1	44.4*
COc1cccc(NC(=O)c2cnc3c(c2)c(=O)n(C)c(=O)n3C)c1	19.4	4.0	8.4	11.8	41.1*
Cn1c(SCC(=O)Nc2ccc3c(c2)OCCO3)nnc1-c1ccncc1	21.3	-0.9	-0.1	0.9	38.5*
O=C1Cc2ccccc2C(=O)N1c1ccc2c(c1)OCO2	14.4	6.1	17.7	-31.8	36.1*
COCCn1ccc2nc(C)c(C(=O)Nc3ccc4c(c3)OCCO4)cc2c1=O	3.9	-4.6	-0.1	-4.4	0.6
O=C(OCc1cnc(Cl)s1)c1ccc([N+](=O)[O-])cc1	3.4	-1.5	3.6	-6.8	40.5*
O=C(Cc1ccc(-n2c(=O)c3ccccc3n(CC(=O)Nc3ccc(Cl)cc3Cl)c2=O)cc1)NCc1ccco1	2.8	1.7	45.8*	13.9	10.4
CCCCc1nc2sc3c(NCc4ccccn4)ncnc3c2c2c1CCC2	-3.7	-0.9	-1.7	-1.9	43.1*
O=C(CCn1c(=O)c2ccccc2n(CC(=O)Nc2ccc3c(c2)OCCO3)c1=O)NCCc1ccccc1	-3.9	-1.0	20.8	4.0	-2.0
Clc1ccsc1-c1ccn[nH]1	-8.3	0.2	-0.4	7.8	17.5
CCOC(=O)N1CCC(NC(=O)c2cnn3c(-c4ccccc4)ccnc23)CC1	0.0	-2.8	-4.7	0.1	2.7
C=C1C=C(CCC(=O)O)C(=O)OC1/C=C/C=C/C (stereo not given)	96.5*	81.1*	95.3*	78.4*	99.2*
Cn1c2ccccc2c2ncn(Cc3ccc(F)cc3)c(=O)c21	14.2	5.2	7.4	8.0	32.0*
O=C(Cc1ccccc1)N1CCC(c2nc3c(nnn3Cc3ccc(F)cc3)c(=O)[nH]2)CC1	4.3	4.3	12.6	-14.3	16.1
O=C(Nc1ccc2c(c1)OCO2)C1CCN(Cc2nc3ccccc3s2)CC1	9.8	1.0	-1.1	1.9	69.9*
C/C=C1/C2=CCCN3C(=O)O[C@H]([C@H]1O)[C@H]23	0.5	1.8	4.8	7.1	69.1*
Cc1ccc(C)c(NC(=O)c2oc3ccc4c(c3c2C)C(=O)CC2(CCCC2)O4)c1	-25.9	-5.6	-8.6	-1.6	-40.4
COc1ccccc1NC(=O)CCc1nc(CSc2nc3ccccc3o2)no1	14.8	2.8	-0.1	2.8	33.0*
COc1ccc(-n2nnc(C(=O)N3CCN(c4ccccc4Cl)CC3)n2)cc1	24.5	7.0	9.7	10.3	32.6*
Cc1ccc(C(=O)Nc2ncnc3oc(-c4ccccc4)c(-c4ccccc4)c23)cc1	14.5	7.2	7.6	7.1	20.2
Cc1noc(-c2cc(=O)n(CC(=O)Nc3ccccc3Cl)c3ccccc23)n1	-4.9	1.7	33.5*	6.1	-4.9
COc1ccc(OC)c(-c2cn3ccn(-c4ccc(F)c(Cl)c4)c(=O)c3n2)c1	21.2	22.1	30.5*	-57.2	16.9
O=C(CNc1ccc(F)cc1F)Nc1ccc2c(c1)OC(F)(F)O2	-2.6	5.2	7.2	-3.1	49.1*
CN1CCC(N(C)S(=O)(=O)c2ccc(NC(=O)c3cccc(OCc4ccccc4)c3)cc2)CC1	-17.9	4.3	-0.3	-18.2	51.7*
SMILES	OTUD3 block	UCHL1 block	USP10 block	USP7 inh	USP28 inh
COc1ccccc1-c1nc(-c2cn(-c3cccc(Cl)c3)nn2)no1	16.9	27.2	71.4*	51.4*	19.6
Cc1cccc(NS(=O)(=O)c2cc3[nH]c4c(c3cc2C)C(=O)CC(C)(C)C4)c1	-4.3	5.0	7.1	3.0	4.0
CNc1nc(C2CCCN2C)nc2c1CCNC2 (stereo not given)	-15.7	-2.5	-4.1	1.6	-18.0
Cn1c(N2CCCCCC2)nc2c1c(=O)n(Cc1ccc(Cl)cc1)c(=O)n2C	9.2	0.4	1.8	-6.8	10.7
Cc1ccc(CSc2nnc(C3CCNCC3)o2)cc1	11.8	2.7	1.6	-7.9	32.4*
COc1ccc([C@H]2Oc3cc(OC)cc(O)c3C(=O)[C@@H]2[C@@H]2C(=O)c3c(O)cc(O)cc3O[C@H]2c2ccc(OC)cc2)cc1	11.0	10.3	67.8*	25.6	8.9
Cc1c(C#N)c2ccccc2n1CC(=O)NCC1CCCO1 (stereo not given)	-11.6	-3.0	-3.1	-0.2	-7.5
O=C(Nc1ccc(Cl)cc1)c1cccc(OCc2ccccc2)c1	-0.9	3.1	15.4	-6.8	1.2
O=C(NCc1ccco1)C1CCN(S(=O)(=O)c2cccc3cnccc23)CC1	-3.1	16.0	-11.2	-18.8	1.4
COc1ccc(C(=O)COC(=O)/C=C/c2ccc(S(=O)(=O)Nc3cccc(S(N)(=O)=O)c3)cc2)cc1	4.1	5.1	22.6	5.0	43.4*
COC(=O)c1c(C)[nH]c(C(=O)C(C)OC(=O)CCC2CCCC2)c1C (stereo not given)	-5.9	2.2	10.1	-9.6	79.4*
COc1cccc(CC(=O)Nc2cc(F)c3nc(N4CCOCC4)ccc3c2)c1	-15.4	-1.2	-3.5	-2.9	36.1*
CC(=O)c1ccc(C(=O)N2CCN(c3ccnc(N(C)CCc4ccccc4)n3)CC2)cc1	-8.6	-2.4	-1.5	4.1	-0.3
Fc1ccc(-c2nc(C3CC3)ncc2-c2nnnn2-c2ccccc2)cc1F	18.1	4.8	4.8	-1.1	17.1
COc1ccccc1NC(=O)Nc1ccc2sc(NC(=O)C3CCCCC3)nc2c1	0.3	4.2	12.0	3.5	16.0
CSc1ccc(CNC(=O)Cn2nc(C)c3c(C)n(-c4ccccc4)nc3c2=O)cc1	19.7	17.9	45.9*	20.5	9.2
CN1[C@@H](CCC(=O)N2CC[C@@H](O)C2)CNC(=O)[C@@H]2[C@H]1CCN2C1CCCCC1	-4.9	-2.4	-3.5	-6.0	-10.3
CCCOc1cccc(C(=O)Nc2ccc(-n3cnnn3)cc2)c1	5.7	1.9	18.6	5.8	46.9*
CCn1c(=O)c2nscc2n(CC(=O)Nc2cccc(C)c2)c1=O	-0.1	-0.7	0.2	-0.1	-2.2
O=C(O)c1cccc(S(=O)(=O)NCc2ccc3c(c2)OCO3)c1	15.9	2.4	0.5	2.6	9.1
O=C(CN(Cc1ccc(F)cc1)S(=O)(=O)c1ccccc1)Nc1ccccc1C(F)(F)F	2.5	5.7	8.8	2.5	-7.1
Cc1ccc(NC(=O)Nc2ccc(C)n(CC(=O)Nc3cccc(C)c3)c2=O)cc1	-0.3	-0.9	52.9*	30.5*	18.9
